Hits are enriched below; roughly 2.3% of the tested compounds scored in any of these assays.
Calpain2 inh = calpain II (pig) inhibition | purified calpain II, fluorogenic peptide substrate, 30 min | inhibition, % at 16 µM | actives 0.37% (n = 220,000);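 active means inhibition above about 50%, limit read from the data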
Cardio protect = modulators protecting cardiomyocytes from myocardial damage; H9c2 cardiomyocytes, H2O2 injury protection, ATPLite, 2 h; protection from H2O2 cell death, % at 20 µM; actives 0.63% (n = 360,000); AID 588492;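 active means compounds giving at least 50% protection of heart cells from peroxide-induced death in the single-dose screen, raw or plate-pattern-corrected value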;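 further: 0% = DMSO wells with peroxide and 100% = DMSO wells without peroxide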
FAS TE block = inhibitors of human fatty acid synthase thioesterase domain; actives 0.67% (n = 360,000); recombinant FAS-TE, OMFH fluorogenic substrate, fluorescence endpoint; AID 602261; inhibition, % at 15 µM;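 active means compounds whose normalised, plate-corrected inhibition of enzyme fluorescence in the single-dose primary screen is 50% or more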;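 further: 0% = DMSO with enzyme and 100% = substrate without enzyme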
H9c2 TAG inh = inhibitors of triacylglycerol accumulation. H9c2 cells, Nile Red lipid (TAG) fluorescence; cells loaded with 200 µM oleic acid. inhibition, % at 12.5 µM. actives 0.66% (n = 230,000);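 active means pattern-corrected inhibition of lipid staining of at least 50% with the nuclear-stain viability signal not falling by more than 50%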;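 further: 0% = DMSO wells and 100% = triacsin C control wells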
aDG glyco act = alpha-DG glycosylation activation; Pro5-aDG cells, alpha-DG glycosylation AlphaScreen (IIH6); 0% Pro5, 100% B10-LARGE cell signal; activation, % at 10 µM; actives 0.22% (n = 360,000);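 active means activation of at least 8% versus controls, or a plate z-score of at least 8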;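 further: Pro5 are CHO cells carrying HIG-tagged alpha-DG that lacks glycosylation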
MIN6 prolif = induces beta-cell replication in MIN6 cells | MIN6 cells proliferation, ATPlite luminescence, 48 h; cells starved in 0.2% serum; 100% = growth in 10% serum | proliferation, % at 10 µM | AID 2380 | actives 0.29% (n = 330,000);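 active means compounds whose signal lies at least 3.5 SD above the mean of all wells on their plate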;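 further: 0% = DMSO-treated cells in low-serum medium and 100% = 10% serum control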
An asterisk follows results filed as active.

`COc1ccc(/C=C/C(=O)c2cc(F)ccc2OC(=O)c2ccccc2)cc1OC` gave Cardio protect 0, FAS TE block 0, H9c2 TAG inh 80*, aDG glyco act 0 and MIN6 prolif -5.
Screening CCOc1cc(/C=C/c2ccc3cccc([N+](=O)[O-])c3n2)ccc1OCC(=O)N(C)C returned Calpain2 inh -40, Cardio protect 57*, FAS TE block 8, H9c2 TAG inh 11, aDG glyco act -1 and MIN6 prolif -3.
`COc1ccccc1NC(=O)N(C)C[C@@H]1OCc2cnnn2CCCC(=O)N([C@@H](C)CO)C[C@@H]1C` gave Cardio protect 11, FAS TE block -9, H9c2 TAG inh -6 and aDG glyco act 0.
Screening NS(=O)(=O)c1ccc(NC(=O)COC(=O)C23CC4CC(CC(C4)C2)C3)cc1 returned Calpain2 inh 58*, Cardio protect -1, FAS TE block 3, aDG glyco act 0 and MIN6 prolif 0.
For CCCS(=O)(=O)NC(=O)C1(C)CCN(C(=O)c2c(C)noc2C)C1 (centres undefined) the results were Cardio protect -2, FAS TE block -3, H9c2 TAG inh -5 and aDG glyco act 0.
For Oc1ccc2ccccc2c1C=Nc1ccccc1Br the results were Cardio protect 19, FAS TE block 5, aDG glyco act 0 and MIN6 prolif -4.
`Cc1ccccc1NC(=O)CSc1nc(N)c(C#N)cc1C#N` gave Calpain2 inh 2, Cardio protect 4, FAS TE block -2, aDG glyco act 0 and MIN6 prolif 0.
For CNS(=O)(=O)c1ccc2nc(NC(=O)/C=C/c3ccco3)sc2c1 the results were Calpain2 inh -183, Cardio protect 64*, FAS TE block -2, H9c2 TAG inh 6, aDG glyco act 0 and MIN6 prolif -1.
`CCOCCCNc1ccc(N2C(=O)C3CCCCC3C2=O)cc1[N+](=O)[O-]` (centres undefined) gave Calpain2 inh 59*, Cardio protect -8, FAS TE block -10, H9c2 TAG inh -5, aDG glyco act 0 and MIN6 prolif 4.
COc1ccccc1C(=O)COC(=O)Cc1n[nH]c(=O)c2ccccc12 was read as Cardio protect 20, FAS TE block -7, H9c2 TAG inh 4, aDG glyco act 0 and MIN6 prolif -2.
`Cc1sc2nc(NCCO)[nH]c(=O)c2c1C` gave Calpain2 inh 2, Cardio protect 72*, FAS TE block -6, H9c2 TAG inh -13, aDG glyco act 0 and MIN6 prolif -4.
Screening CC(C)COc1nc2ccccc2c(=O)n1OCC(=O)O returned Calpain2 inh 6, Cardio protect 58*, FAS TE block -8, H9c2 TAG inh 16, aDG glyco act 0 and MIN6 prolif -1.
`COc1ccc(C(Cl)=C(C=O)c2ccc(OC)c(OC)c2)cc1OC` gave Cardio protect 5, FAS TE block -9 and aDG glyco act 0.
For O=S(=O)(c1cccc(COc2c(Cl)cccc2Cl)c1)N1CCOCC1 the results were Cardio protect -10, FAS TE block 23, H9c2 TAG inh -2, aDG glyco act 0 and MIN6 prolif 0.
CN(C)S(=O)(=O)c1ccc2[nH]cc(/C=C/c3nc4ccccc4c(=O)n3-c3ccccc3)c2c1 was read as Calpain2 inh -61, Cardio protect 66*, FAS TE block 6, aDG glyco act 0 and MIN6 prolif -2.
`COc1ccc(-c2nc(-c3ccc(Br)o3)no2)cc1OC` gave Calpain2 inh 0, Cardio protect -2, FAS TE block 12, H9c2 TAG inh 6, aDG glyco act 0 and MIN6 prolif -2.
Screening Cn1c(=O)[nH]c(=O)c2c1nc([N+](=O)[O-])n2Cc1ccccc1 returned Calpain2 inh 1, Cardio protect -11, FAS TE block 24, H9c2 TAG inh 73, aDG glyco act 0 and MIN6 prolif -4.
For COc1cccc(Nc2nc(-c3sc(NC(=O)c4ccco4)nc3C)cs2)c1 the results were Calpain2 inh -130, Cardio protect 50*, FAS TE block 6, H9c2 TAG inh 27, aDG glyco act 0 and MIN6 prolif -8.
Screening Cc1ccc(S(=O)(=O)N2C[C@H]3[C@H]4C(=O)N(c5ccccc5)C(=O)[C@H]4C[C@H](OC(=O)NCC4CCCCC4)[C@@]3(O)C2)cc1 returned Cardio protect 15, FAS TE block 17, H9c2 TAG inh 5 and aDG glyco act 0.
For COc1ccccc1OCC(=O)Nc1cccc(-c2nnc(-c3ccco3)o2)c1 the results were Calpain2 inh 16, Cardio protect 64*, FAS TE block 11, H9c2 TAG inh -11, aDG glyco act 0 and MIN6 prolif 4.
O=C(N/C(=C/c1ccc([N+](=O)[O-])cc1)C(=O)N1CCCC1)c1ccccc1 was read as Cardio protect -1, FAS TE block 2, aDG glyco act 0 and MIN6 prolif -2.
For COc1ccccc1NC(=O)Nc1nnc([C@@H]2C[C@H](O)[C@@H](CO)O2)s1 the results were Cardio protect -3, FAS TE block -11, H9c2 TAG inh 11 and aDG glyco act 1.
For CC(=O)Nc1ccc(S(=O)(=O)N(Cc2cccnc2)Cc2cc3ccccc3[nH]c2=O)cc1 the results were Cardio protect 64*, FAS TE block -3, aDG glyco act 0 and MIN6 prolif -2.
CCNC(=O)NC1(C(=O)N2CCC(Cc3ccccc3)CC2)CCCCC1 was read as Cardio protect -3, FAS TE block -6, aDG glyco act 0 and MIN6 prolif 0.
For COc1cc(NC(=O)CSc2ccc(-c3ccccn3)nn2)cc(OC)c1 the results were Cardio protect 70*, FAS TE block 1, H9c2 TAG inh -10, aDG glyco act 2 and MIN6 prolif -3.
Screening COc1ccc(S(=O)(=O)N2CCOCC2)cc1NC(=O)CSc1ncccn1 returned Cardio protect -2, FAS TE block -6, H9c2 TAG inh -5, aDG glyco act 0 and MIN6 prolif 1.
`CC(=O)c1c(C)nn(-c2ccccc2)c1C` gave Calpain2 inh -6, Cardio protect 0, FAS TE block -5, H9c2 TAG inh -4, aDG glyco act 0 and MIN6 prolif -2.

Source: PubChem (several laboratories)
